# Experimental data reported in the antibiotic and cytotoxicity screens of Wong et al. (2023).
# The campaign covered roughly 39,000 compounds. About 3,300 (8.5%) were called active. What follows is part of a selection rich in actives, with near analogues and random picks from the rest.
# System: HepG2
# Assay: cytotoxicity call (relative viability < 0.9)
# Settings: 10 µM
row,SMILES,cytotoxicity call
1,C[C@H]1CN([C@@H](C)CO)C(=O)c2cc(NC(=O)Nc3ccc(F)cc3)ccc2O[C@H]1CN(C)C(=O)Nc1cccc2ccccc12,inactive
2,C[C@@H]1CCCCO[C@H](CN(C)Cc2ccc(C(F)(F)F)cc2)[C@@H](C)CN([C@H](C)CO)C(=O)c2cc(NS(=O)(=O)c3ccccc3)ccc2O1,inactive
3,c1ccc(CNc2nn[nH]n2)cc1,inactive
4,C[C@H](CO)N1C[C@H](C)[C@@H](CN(C)S(=O)(=O)c2cccs2)Oc2ccc(NC(=O)Nc3cccc4ccccc34)cc2C1=O,inactive
5,C[C@@H]1CN([C@@H](C)CO)C(=O)c2cc(NC(=O)c3ccccc3)ccc2O[C@@H](C)CCCCO[C@H]1CN(C)Cc1ccncc1,inactive
6,COc1cccc(S(=O)(=O)Nc2ccc3c(c2)[C@H]2C[C@H](CC(=O)NCc4ccccc4F)O[C@@H](CO)[C@H]2O3)c1,inactive
7,C[C@H]1CN([C@@H](C)CO)C(=O)c2cc(NC(=O)CCCN(C)C)ccc2O[C@@H]1CN(C)Cc1ccc(Oc2ccccc2)cc1,active
8,COc1ccc(S(=O)(=O)N(C)C[C@H]2Oc3ccc(NS(=O)(=O)c4cccs4)cc3C(=O)N([C@@H](C)CO)C[C@H]2C)cc1,inactive
9,C[C@@H]1CN([C@@H](C)CO)C(=O)c2cccc(NS(=O)(=O)c3ccc(F)cc3)c2O[C@@H]1CN(C)S(=O)(=O)c1cn(C)cn1,inactive
10,Br.Cc1ccc(Sc2ccccc2N2CCNCC2)c(C)c1,active
11,Cc1ccc(S(=O)(=O)Nc2ccc3c(c2)C(=O)N([C@@H](C)CO)C[C@H](C)[C@@H](CN(C)C(=O)Nc2cccc4ccccc24)OCCCC[C@H](C)O3)cc1,inactive
12,CCOc1ccccc1C(N)=O,inactive
13,C[C@H](CO)N1C[C@H](C)[C@@H](CN(C)S(=O)(=O)c2cn(C)cn2)Oc2ccc(NC(=O)Nc3ccccc3)cc2CC1=O,inactive
14,c1cc([C@@H]2CNCCN2)[nH]n1,inactive
15,COc1ccc(NC(=O)N(C)C[C@H]2OCCCC[C@H](C)Oc3ccc(NC(=O)Nc4ccccc4)cc3C(=O)N([C@@H](C)CO)C[C@H]2C)cc1,inactive
16,O=C(OOC(=O)c1ccccc1)c1ccccc1,active
17,C[C@@H]1CCCCO[C@H](CN(C)Cc2ccc(C(F)(F)F)cc2)[C@H](C)CN([C@@H](C)CO)C(=O)c2cc(NC(=O)c3ccccc3)ccc2O1,active
18,COc1ccc(CN(C)C[C@H]2OCCCC[C@@H](C)Oc3ccc(NS(=O)(=O)c4ccc(OC)cc4)cc3C(=O)N([C@H](C)CO)C[C@H]2C)cc1,inactive
19,C[C@H](CO)N1C[C@H](C)[C@@H](CN(C)C(=O)c2ccncc2)Oc2ncc(C#CC3CCCCC3)cc2C1=O,inactive
20,O=C(CCCCCNC(=O)OCc1ccc(CO[C@@H]2C[C@H](C3CCCCC3)C=C(C(=O)N3CCN(Cc4ccccc4)CC3)O2)cc1)NO,inactive
21,CC(C)NC(=O)Nc1ccc2c(c1)C(=O)N([C@@H](C)CO)C[C@@H](C)[C@@H](CN(C)C(=O)Nc1ccccc1)OCCCC[C@H](C)O2,inactive

row,SMILES,cytotoxicity call
1,C[C@H]1CN([C@@H](C)CO)C(=O)c2cc(NC(=O)CCN3CCOCC3)ccc2O[C@@H]1CN(C)C(=O)Nc1ccc(F)cc1,inactive
2,O=C(OCc1ccccc1)c1ccccc1,active
3,CC1=C(C(=O)OCCN(Cc2ccccc2)c2ccccc2)[C@H](c2cccc([N+](=O)[O-])c2)C(P2(=O)OCC(C)(C)CO2)=C(C)N1,inactive
4,NC[C@@H]1CC(=O)N(Cc2ccccc2)C1,inactive
5,COC(=O)C(CC#Cc1ccc2c(c1)[C@]1(C(=O)N2)[C@H](c2ccc(OCCO)cc2)N2[C@H](c3ccccc3)[C@H](c3ccccc3)OC(=O)[C@H]2[C@@H]1C(=O)Nc1nc2ccccc2s1)C(=O)OC,inactive
6,C[C@H](CO)N1C[C@H](C)[C@@H](CN(C)C(=O)C2CC2)OCc2cnnn2CCCC1=O,inactive
7,C[C@@H]1CCCCO[C@H](CN(C)C(=O)C2CCCCC2)[C@H](C)CN([C@H](C)CO)C(=O)c2cc(NC(=O)c3ccccc3)ccc2O1,inactive
8,C[C@@H]1CCCCO[C@@H](CN(C)C(=O)c2ccccc2)[C@H](C)CN([C@@H](C)CO)C(=O)c2cc(NC(=O)Cc3ccccc3)ccc2O1,inactive
9,C=CCN1C(=O)[C@@]2(O[C@@H](CCO)[C@H]([Si](C)(C)c3ccc(OC)cc3)[C@H]2C)c2cc(NC(=O)[C@H](C)O)ccc21,inactive
10,CC(C)NC(=O)N(C)C[C@H]1Oc2ccc(NC(=O)CCC(F)(F)F)cc2C(=O)N([C@@H](C)CO)C[C@H]1C,inactive
11,Cc1ccc(S(=O)(=O)N2C[C@@H](O)COC[C@H]3O[C@@H](CC(=O)NCc4ccc(Cl)c(Cl)c4)CC[C@@H]32)cc1,inactive
12,C[C@H](CO)N1C[C@H](C)[C@@H](CN(C)C(=O)Nc2ccc(C(F)(F)F)cc2)Oc2ccc(NC(=O)Nc3ccc(F)cc3)cc2C1=O,active
13,C[C@@H]1CCCCO[C@@H](CN(C)C(=O)Nc2ccccc2)[C@H](C)CN([C@@H](C)CO)C(=O)c2cc(NS(=O)(=O)c3cccs3)ccc2O1,inactive
14,Cc1c(NC(=O)c2cc3c(s2)CCCC3)cccc1-c1cn(C)c(=O)c(Nc2ccc([C@H]3C(=O)N(C)CCN3C)cc2)n1,inactive
15,CO[C@H]1O[C@H](CO)[C@@H](OC(=O)Nc2ccccc2-c2ccccc2)[C@H](OC(=O)Nc2ccc3c(c2)OCO3)[C@@H]1OC(=O)Nc1ccc2c(c1)OCO2,inactive
16,Cc1noc(C)c1NC(=O)Nc1ccc2c(c1)C(=O)N([C@@H](C)CO)C[C@@H](C)[C@@H](CN(C)Cc1ccncc1)OCCCC[C@H](C)O2,inactive
17,COc1ccc(-c2coc3cc(O)ccc3c2=O)c(O)c1O,inactive
18,COc1ccccc1CNC(=O)C[C@H]1C[C@H]2c3cc(NC(=O)Nc4ccc(C(F)(F)F)cc4)ccc3O[C@H]2[C@@H](CO)O1,inactive
19,CC(C)NC(=O)N(C)C[C@@H]1OCc2cnnn2CCCC(=O)N([C@H](C)CO)C[C@H]1C,inactive
20,C[C@H]1CN([C@@H](C)CO)C(=O)c2cccc(NC(=O)c3nc4ccccc4s3)c2O[C@H]1CN(C)C(=O)Nc1ccc(F)cc1,inactive
21,Cc1ccc(S(=O)(=O)Nc2ccc3c(c2)CC(=O)N([C@H](C)CO)C[C@H](C)[C@@H](CN(C)C(=O)NC(C)C)O3)cc1,inactive

row,SMILES,cytotoxicity call
1,CC1CCN(C(=O)N2c3ccccc3Sc3ccccc32)CC1,inactive
2,COc1ccc(CN(C)C[C@H]2OCCCC[C@@H](C)Oc3ccc(NS(=O)(=O)c4ccc(F)cc4)cc3C(=O)N([C@H](C)CO)C[C@@H]2C)cc1,inactive
3,O=C(C[C@H]1CC[C@@H]2[C@H](COC[C@H](O)CN2C(=O)Nc2ccc(F)cc2)O1)NCCCN1CCOCC1,inactive
4,CC(C)(C)OC(=O)C[C@H]1CC=CC[C@H](CC(=O)NCCO)C(=O)N[C@H](Cc2ccccc2)COC1=O,inactive
5,C[C@@H]1CN([C@H](C)CO)C(=O)c2cc(NS(=O)(=O)c3ccccc3)ccc2O[C@@H](C)CCCCO[C@H]1CN(C)C(=O)Nc1ccc(C(F)(F)F)cc1,inactive
6,C[C@H](CO)N1C[C@H](C)[C@@H](CN(C)S(=O)(=O)c2ccc(Cl)cc2)OCc2cnnn2CCCC1=O,inactive
7,CN(Cc1cnc2nc(N)nc(N)c2n1)c1ccc(C(=O)NC(CCC(=O)O)C(=O)O)cc1.O (configuration not stated),active
8,Cc1cn2c3c(=O)n(C)c(=O)n(C)c3nc2n1CCN1CCOCC1,inactive
9,C[C@H](CO)N1C[C@H](C)[C@H](CN(C)Cc2ccc(-c3ccccc3)cc2)Oc2ccc(NS(=O)(=O)c3cccs3)cc2C1=O,inactive
10,O=C(C[C@H]1C=C[C@@H](NC(=O)C2CC2)[C@@H](CO)O1)NCCCN1CCOCC1,inactive
11,C[C@H]1CN([C@@H](C)CO)C(=O)c2cc(NS(=O)(=O)c3cccs3)ccc2O[C@@H]1CN(C)C(=O)Nc1cccc2ccccc12,inactive
12,CC(C)(C)C(=O)OCOP(=O)(OCOC(=O)C(C)(C)C)C(C)(Oc1ccc(O)cc1)P(=O)(OCOC(=O)C(C)(C)C)OCOC(=O)C(C)(C)C,active
13,C[C@H]1CN([C@@H](C)CO)C(=O)c2cc(NC(=O)CCN3CCOCC3)ccc2O[C@@H]1CN(C)CC1CCCCC1,inactive
14,Cc1noc(C)c1NC(=O)N(C)C[C@H]1Oc2c(NC(=O)Nc3ccc(C(F)(F)F)cc3)cccc2C(=O)N([C@@H](C)CO)C[C@H]1C,active
15,C[C@H]1CN([C@@H](C)CO)C(=O)c2cccc(NC(=O)Nc3cccc4ccccc34)c2O[C@H]1CN(C)C(=O)Nc1ccccc1,inactive
16,COc1ccc(CCNC(=O)[C@@]2(Sc3ccc(C)cc3)CC(=O)N(Cc3ccccc3C(F)(F)F)[C@@H]2c2ccc(CO)cc2I)cc1,inactive
17,C[C@H](CO)N1C[C@H](C)[C@H](CN(C)Cc2ccccc2)OCCCC[C@H](C)Oc2ccc(NC(=O)Nc3ccccc3)cc2C1=O,inactive
18,C[C@@H]1CCCCO[C@H](CN(C)C(=O)Cc2ccccc2)[C@@H](C)CN([C@H](C)CO)C(=O)c2cc(NS(=O)(=O)c3ccc(F)cc3)ccc2O1,inactive
19,COc1cccc(S(=O)(=O)Nc2ccc3c(c2)OC[C@@H](C)N(C(=O)Cc2cccnc2)C[C@@H](C)[C@@H](OC)CN(C)C3=O)c1,inactive
20,C[C@@H]1CCCCO[C@@H](CN(C)Cc2ccccc2)[C@@H](C)CN([C@H](C)CO)C(=O)c2cc(NC(=O)c3ccccc3)ccc2O1,inactive
